± gives the standard deviation of the averaged measurements.
These molecules were tested on IL-6-GFP PC-9GR (assay: cell viability (CCK-8 OD) relative to DMSO control (fraction of control); higher = more viable cells). Conditions: compound concentration: 10 uM; treatment time: 48 h.
How it was run: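 PC-9 and PC-9GR lung cancer cells expressing lentiviral IL-6-GFP were plated at 3000 cells/well in 96-well plates and treated for 48 h with each library compound at a final 10 μM. Viability was determined by CCK-8 absorbance as a ratio of each well's optical density to the vehicle control well.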
Molecule COC(=O)c1cc(OC)c2c(c1-c1c(C(=O)OC)cc(OC)c3c1OCO3)OCO2 [Bifendate] has a cell viability of 1.19 ± 0.22.
For CCCCCOC(=O)Nc1nc(=O)n(C2OC(C)C(O)C2O)cc1F (stereo unspecified) [Capecitabine], the cell viability was 0.655 ± 0.029.
Work on O=C(CCCCCCC(=O)Nc1ccccc1)NO [Vorinostat (SAHA, MK0683)] yielded a cell viability of 0.449 ± 0.048.
Molecule CCN(CC)CCNC(=O)c1c(C)[nH]c(/C=C2\C(=O)Nc3ccc(F)cc32)c1C.O=C(O)CC(O)C(=O)O [Sunitinib Malate] has a cell viability of 1.01 ± 0.063.
CC(CCC(=O)NCCS(=O)(=O)O)C1CCC2C3C(O)CC4CC(O)CCC4(C)C3CCC12C (stereo unspecified) [Tauroursodeoxycholic Acid (TUDCA)] was tested, and the cell viability was 1.2 ± 0.37.
Cc1nnc(C(C)C)n1C1CC2CCC(C1)N2CCC(NC(=O)C1CCC(F)(F)CC1)c1ccccc1 (stereo unspecified) [Maraviroc] was tested, and the cell viability was 1.3 ± 0.033.
Molecule CC1(C)OC2CC3C4CCC5=CC(=O)C=CC5(C)C4(F)C(O)CC3(C)C2(C(=O)CO)O1 (stereo unspecified) [Triamcinolone Acetonide] has a cell viability of 1.15 ± 0.023.
For CC12CCC(=O)C=C1CCC1C2C(O)CC2(C)C1CCC2(O)C(=O)CO (stereo unspecified) [Hydrocortisone], the cell viability was 1.41 ± 0.42.
With CC(C)C(=O)OCC(=O)C12OC(C3CCCCC3)OC1CC1C3CCC4=CC(=O)C=CC4(C)C3C(O)CC12C (stereo unspecified) [Ciclesonide] the cell viability was 0.855 ± 0.11.
In the case of Nc1c(CC(=O)[O-])cccc1C(=O)c1ccc(Br)cc1.[Na+] [Bromfenac Sodium], the cell viability is reported as 0.923 ± 0.095.
With Cn1c(=O)cc(N2CCCC(N)C2)n(Cc2ccccc2C#N)c1=O (stereo unspecified) [Alogliptin] the cell viability was 0.0419 ± 0.21.

Reference: the supplement of paper PMC8866396
